Screening results (PubChem)
MRP-1 activ: activates MRP-1; 0.61% of 140,000 active; AID 799; viability increase, % at 10 µM; H69AR cells + doxorubicin, viability rescue, CellTiter-Glo;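 active means viability gain under doxorubicin at or above a set limit, the compound median plus 3 SD, cut at about 4.7% in these data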;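 further: MRP-1 overexpressing cells given doxorubicin 25 µM after compound pretreatment; 18-22 h compound pretreatment then 72 h with doxorubicin before readout; 0% = doxorubicin-only wells and 100% = vehicle-treated cells without doxorubicin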
F-actin modifier: alters cytoskeleton assembly in HUVEC cells. HUVEC TNFa F-actin phalloidin imaging, high content. inhibition, % at 2 µM. 0.18% of 91,000 active;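 active means inhibition above the batch mean plus 3 SD and confirmed as a hit by visual image inspection, cut at about 30% in these data, passing the limit was not always enough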
VCAM1 TNFa inh: reduces TNF alpha induced VCAM1 expression in HUVEC; 0.48% of 95,000 active; HUVEC TNFa-induced VCAM-1 immunofluorescence, high-content imaging; inhibition, % at 2 µM;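 active means inhibition above the batch mean plus 3 SD, with images confirmed as a hit by eye, cut at about 37% in these data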;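 further: 0% = TNF-stimulated DMSO wells and 100% = unstimulated control wells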
E-sel TNF inh: TNF alpha driven E-selectin expression inhibition | HUVEC TNFa-induced E-selectin immunofluorescence, high content | 0.71% of 120,000 active | AID 1246 | inhibition, % at 2 µM;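 active means inhibition above the batch mean plus 3 SD, and confirmed as a hit on visual image review, cut at about 43% in these data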;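 further: 0% = TNF-stimulated DMSO wells and 100% = unstimulated control wells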
MRP reversal: MRP-mediated drug resistance reversal | H69AR cells + 2 uM doxorubicin, CellTiter-Glo, 72 h | AID 602 | differential viability (reversal), % at 10 µM | 0.04% of 85,000 active;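 active means viability drop by adding the cancer drug above about 55%, with treated viability meeting a 40% cutoff, limit read from the data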;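 further: viability without doxorubicin minus viability with 2 µM doxorubicin for each compound; larger differential means the compound sensitizes cells more to doxorubicin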
An asterisk follows results filed as active; / = no result shown. Rows were chosen to be rich in hits. Some 1.5% of all compounds tested hit in one or more screens of this group.

SMILES	MRP-1 activ	F-actin modifier	VCAM1 TNFa inh	E-sel TNF inh	MRP reversal
CC1C/C(=C/c2ccncc2)C(=O)/C(=C/c2ccncc2)C1 (stereo not given)	/	/	/	100*	/
CCn1c(COc2ccc(C)cc2)nnc1SCc1nc2ccccc2[nH]1	7.6*	-3	28	33	-8
O=C(NCCc1ccccc1)C(=O)c1c(-c2ccccc2)cc2ccccn12	8.3*	/	/	11	/
COC(=O)[C@@]1(Cc2ccc(F)cc2)[C@H]2c3cc(C(=O)N(C)C)n(Cc4ccc(OC(F)(F)F)cc4)c3C[C@H]2CN1C(=O)c1ccccc1	-4	/	/	-19	/
CC(C)Cn1c(-c2ccc(Br)o2)n[nH]c1=S	-3	/	/	/	/
O=C(O)c1ccccc1C(=O)N1CCN(c2cccc(Cl)c2)CC1	-2	10	7	11	-11
N#C/C(=N\Nc1ccc(F)cc1)C(=N)N1CCCCCC1	/	/	/	-7	/
CCOc1ccc(NC(=O)/C=C/c2ccc(OC)cc2)c([N+](=O)[O-])c1	0	/	/	61*	/
COc1cc(NC(=O)CN2C(=O)NC(C)(CC(C)C)C2=O)cc(OC)c1 (stereo not given)	-1	43	93*	3	/
O=c1cc(C(Cl)(Cl)Cl)oc2c1ccc1ccccc12	-3	-10	80*	12	/
CCOc1ccccc1C(=O)N1CCN(c2cccc(Cl)c2)CC1	-1	-5	84*	-14	-37
COc1ccc(CNC(=O)C(CCSC)NS(=O)(=O)c2ccccc2F)cc1 (stereo not given)	/	/	/	79*	/
CCn1c(O)c(C=Nc2ccccc2)n(-c2ccccc2)c1=S	-1	4	2	-6	-20
Cc1cccc(NC(=O)CSc2nc(-c3ccccc3)c(C#N)c(=O)[nH]2)c1C	9.1*	4	2	-46	/
CCOc1ccc2[nH]c(C)c(CN3CCCCC3)c(=O)c2c1	-3	-2	11	/	10
O=c1cc(-c2ccccc2)c2ccccc2[nH]1	-3	-30	10	65*	-1
COc1ccc(CN(C(=O)/C=C/C(=O)c2ccc(OC)cc2O)C(C(=O)NC2CCCCC2)c2ccncc2)cc1 (stereo not given)	-5	/	/	/	/
CC(=O)c1cccc(NS(=O)(=O)c2c(C)noc2C)c1	-1	60*	15	/	17
C/C(=N\NC(=O)c1ccccc1C)c1cccc([N+](=O)[O-])c1	0	-10	7	-6	/
COc1ccccc1C1CC(c2ccc(Cl)cc2)Nc2ncnn21 (stereo not given)	4.8*	6	-15	2	-12
Cc1nc2ccccc2n1CCCOc1ccccc1	3	-6	62*	-1	9
COc1ccc(-c2c/c(=N\c3nc(-c4ccccc4)c(C)s3)c3ccccc3o2)cc1O	-2	18	51*	1	-29
O=C1C=CCC(/C=C/c2ccccc2)O1 (stereo not given)	-5	/	/	/	/
Cc1ccc(-c2nc3ncccn3c2NC2CCCC2)o1	-4	4	10	-6	9
Cc1cnn(-c2cc(Oc3ccccc3)ncn2)c1	4.8*	3	-12	-4	4
SMILES	MRP-1 activ	F-actin modifier	VCAM1 TNFa inh	E-sel TNF inh	MRP reversal
CC(=O)N1CCN=C1SCc1ccccc1F	5.1*	/	/	-23	15
N#CC1(c2ccccc2)CCCN1C(=O)c1ccc(Br)cc1 (stereo not given)	0	1	9	-57	-10
CCOC(=O)c1cnc(-n2nc(C)cc2C)nc1N1CCOCC1	0	-27	92*	/	10
COc1cccc(-c2noc(C3CCCN(S(=O)(=O)c4cccc(Cl)c4C)C3)n2)c1 (stereo not given)	1	21	-2	/	-4
Cc1ccc(C(=O)CSc2nsc(C)c2C#N)cc1	-1	74*	1	22	/
O=C(CC1CCCCC1)Nc1ncn[nH]1	-3	-61	11	38	-11
CCOc1ccc(C(C)NC(=O)C2CCC2)cc1 (stereo not given)	-2	/	/	/	/
COc1ccc(-c2cc(C(F)(F)F)nc(SCC(=O)NCCCN3CCOCC3)n2)cc1	/	/	/	38	/
COc1ccc(/C=C2/SC(=O)N(CCNC(=O)C3CCCN3C(=O)c3cccs3)C2=O)cc1 (stereo not given)	1	/	/	1	/
COc1cccc(Cn2nnc(C(=O)NCCc3ccc(Cl)cc3)c2N)c1	5	-6	13	/	-13
COc1ccc(S(=O)(=O)Nc2cccc(S(=O)(=O)N3CCCCCC3)c2)cc1	-2	/	/	71*	/
CCOc1c(Br)cc(CNc2ccc3c(c2)OCCO3)cc1OC	-5	23	32	8	/
CC(C)CCOc1ncnc2c1sc1nc3c(cc12)CSC(C)(C)C3	6.3*	-3	-7	-2	-5
N#Cc1cc2c(nc1SCc1ccc(Cl)cc1)CCCC2	6.8*	/	/	8	7
O/N=C\c1cccn1-c1ccc(Br)cc1	-4	-15	-18	8	-14
O=C(Nc1nc(-c2cccc([N+](=O)[O-])c2)cs1)C(c1ccccc1)c1ccccc1	8.9*	11	4	-33	/
CC(NC(=O)CCc1ccccc1)c1cc2c(cc1Cl)OCCO2 (stereo not given)	0	/	/	-3	/
CCOC(=O)CN(C(=O)CSc1nnc(CNc2ccc(F)cc2)n1C)c1ccccc1	-2	2	12	5	9
CCCCOc1ccc(-c2nnn(C(C)(C)C(=O)OC)n2)cc1	2	10	-3	4	25
COc1ccc(-c2cc(=O)[nH]c(NCc3ccccc3)n2)cc1	1	7	100*	23	11
CCCCOCCCNC(=O)c1ccc([N+](=O)[O-])c(C)c1	0	/	/	6	/
Nc1ccc(C(=O)OCC(=O)N2CCc3ccccc3C2)cc1[N+](=O)[O-]	-1	/	/	-7	/
CCNC(=O)Nn1c(-c2ccccc2)nc2ccccc2c1=O	-5	2	-15	-6	/
CC(C)c1nnc(NC(=O)CSc2ncn[nH]2)s1	4.8*	13	-14	-43	-9
O=C(C1=NN[C@@H]2C(=O)N(c3ccccc3C(F)(F)F)C(=O)[C@H]12)c1ccc2ccccc2n1	-1	/	/	/	/
SMILES	MRP-1 activ	F-actin modifier	VCAM1 TNFa inh	E-sel TNF inh	MRP reversal
O=C(CSc1nnc(Cc2ccccc2)o1)NC1CCCCC1	0	8	-1	-25	-3
CC(C)NC(=S)N/N=C/c1cc(Br)ccc1O	5.0*	/	/	-15	/
CCOC(=O)Cc1c(C)nc2c(-c3ccccc3)c[nH]n2c1=O	-3	/	/	96*	-20
O=C(Nc1cccc(-c2cn3ccccc3n2)c1)c1cccc(Cl)c1	-1	26	-2	57*	/
COc1cccc(/C=N/Nc2nc(Nc3ccccc3)nc(-n3nc(C)cc3C)n2)c1O	-6	2	87*	22	/
CCn1c2ccccc2c2cc(NC(=O)CC(C)=O)ccc21	4.8*	/	/	/	/
CC(C)CN(C(=O)COC(=O)CCc1c[nH]c2ccccc12)C1CCS(=O)(=O)C1 (stereo not given)	-1	39*	29	-22	2
Oc1ccccc1C1=Nc2ncnn2C(c2ccccc2)C1 (stereo not given)	-1	/	/	96*	-4
Cc1cccnc1Nc1nc(-c2ccc(O)cc2O)cs1	-6	/	/	2	-23
O=S(=O)(Nc1ccccn1)c1ccc(Cl)c2ccccc12	/	/	/	82*	/
